Values joined by “and” are separate entries in the source; they are usually repeats but may differ in a detail not shown here. Equal values may be shown once. Active and inactive are the calls of the source. The calls were made as follows: active = hit-call score of the fitted dose curve at least 0.9, where 1 is the maximum; inactive = score below 0.9.
Test: ATG_EGR_CIS: Attagene CIS-FACTORIAL HepG2 Assay for human Early Growth Response 1 (EGR1) (AID 2282938)
Conditions: HepG2 Attagene CIS-FACTORIAL EGR reporter mRNA; actives raise or lower the signal
Protocol: ATG_CIS is a cell-based, multiplexed-readout assay that uses HepG2, a human liver cell line, with measurements taken at 24 hours after chemical dosing in a 24-well plate.ATG_EGR_CIS is one of 52 assay component(s) measured or calculated from the ATG_CIS assay. It is designed to make measurements of mRNA induction, a form of inducible reporter, as detected with fluorescence intensity signals by Reverse transcription polymerase chain reaction (RT-PCR) and Capillary electrophoresis technology.Data from the assay component ATG_EGR_CIS was analyzed into 1 assay endpoint. This assay endpoint, ATG_EGR_CIS, was analyzed with bidirectional fitting relative to DMSO as the negative control and baseline of activity. Using a type of inducible reporter, measures of mRNA for gain or loss-of-signal activity can be used to understand the reporter gene at the transcription factor-level as they relate to the gene EGR1. Furthermore, this assay endpoint can be referred to as a primary readout, because this assay has produced multiple assay endpoints where this one serves a reporter gene function. To generalize the intended target to other relatable targets, this assay endpoint is annotated to the dna binding intended target family, where the subfamily is zinc finger.
Human liver HepG2 cells are transiently transfected with multiple reporter transcription units (MRTUs) in 6-well plates using FuGene 6 reagent (Roche; 3 ml FuGene/1 mg DNA). The MRTU constructs are regulated by a cis-regulating element (promoter). […] A major difference between the CIS and TRANS system is that in CIS activities of endogenous TFs are measured, whereas the TRANS assay evaluates changes in activities of exogenous, chimeric NR-Gal4 proteins. […] At the end of 24 hour incubation, total RNA was isolated using TriZol reagent (Invitrogen). The isolated RNA is then reverse-transcribed using oligo(dT) primer and Mo-MLV reverse transcriptase (Invitrogen) with DNAse I (Ambion) treatment for 30 min. The one-tenth of the produced cDNA was amplified by PCR using Taq DNA polymerase (Invitrogen) and two reporter sequence-specific primers. The PCR products were fluorescently labeled by primer extension with 6-arboxyfluorescein (6-FAM) 5'-labeled reporter sequence-specific primer (2 min at 95 C, 20 s at 68 C and 10 min at 72 C) and these products were digested with 5U of HpaI (New England Biolabs) for 2h at 37 C. The fragments were purified using Qiaquick PCR columns (Qiagen), analyzed on an ABI 3130xL genetic analyzer (Applied Biosystems) with peak positions identified by using a set of X-rhodamine (ROX)-labeled MapMarker1000 molecular weight standards (BioVentures). The raw capillary electrophoresis data was processed using Attagraph software (Attagene).
With `CCOC(=O)C(SP(=S)(OC)OC)c1ccccc1` (stereo not given) the outcome was “inactive”.
In the case of `CCCCC(CC)COC(=O)Cl` (stereo not given), the outcome is reported as “inactive”.
In the case of `C=C(C)[C@@H]1CC=C(C=O)CC1`, the outcome is reported as “inactive”.
With `C#CCOC(=O)/C=C(C)/C=C/CC(C)CCCC(C)C` (stereo not given) the outcome was “inactive”.
For `CC(C)(c1ccc(O)c(-c2ccccc2)c1)c1ccc(O)c(-c2ccccc2)c1`, the AC50 was 5.2 µM (active).
For `Oc1cc(Cl)c(Cl)cc1Cl`, the AC50 was 66.6 µM (active).
With `O=C(CBr)c1ccc(O)cc1` the outcome was “inactive”.
In the case of `O=c1oc2ccccc2c(O)c1C(CC(O)c1ccc(-c2ccc(Br)cc2)cc1)c1ccccc1` (stereo not given), the AC50 is reported as 41.1 µM (active) and 17.8 µM (active).
In the case of `O=C(NC(=O)c1c(F)cccc1F)Nc1ccc(Cl)cc1`, the outcome is reported as “inactive”.
In the case of `CCN(N=O)C(N)=O`, the outcome is reported as “inactive”.
For `CCOC(=O)CC(=O)CCl`, the AC50 was 32.2 µM (active).
For `N#Cc1ccc(Cl)cc1`, the outcome was “inactive”.
For `CS(=O)(=O)c1ccc(C(=O)C2C(=O)CCCC2=O)c(Cl)c1COCC(F)(F)F`, the outcome was “inactive”.
With `Oc1c(Cl)cc(Cl)cc1Cl` the outcome was “inactive”.
With `CC(O)(CS(=O)(=O)c1ccc(F)cc1)C(=O)Nc1ccc(C#N)c(C(F)(F)F)c1` (stereo not given) the outcome was “inactive”.
For `Brc1ccc(Oc2c(Br)cc(Br)cc2Br)c(Br)c1`, the outcome was “inactive”.
In the case of `CCCCCCCCCCCCc1cccc(S(=O)(=O)O)c1`, the outcome is reported as “inactive”.
With `Cc1cccc(OP(=O)(Oc2cccc(C)c2)Oc2cccc(C)c2)c1` the outcome was “inactive”.
With `c1cc[c]([Sb]([c]2ccccc2)[c]2ccccc2)cc1` the outcome was “inactive”.
With `CNC(=O)CSP(=O)(OC)OC` the outcome was “inactive”.
With `COCCl` the outcome was “inactive”.
In the case of `Nc1ccc(-c2ccccc2)cc1`, the outcome is reported as “inactive”.
With `Clc1cccc(Cl)c1Cl` the outcome was “inactive”.
In the case of `COc1nn(C(=O)NS(=O)(=O)c2ccccc2OC(F)(F)F)c(=O)n1C`, the outcome is reported as “inactive”.
For `CC(C)[C@H](C(=O)OC(C#N)c1cccc(Oc2ccccc2)c1)c1ccc(OC(F)F)cc1` (stereo not given in full), the outcome was “inactive”.
With `CC(C)O.CC(C)O.OCCN(CCO)CCO.OCCN(CCO)CCO.[Ti]` the outcome was “inactive”.
In the case of `CCCCCCCCCCCCOS(=O)(=O)O`, the outcome is reported as “inactive”.
For `OCC(c1ccc(Cl)cc1)c1ccc(Cl)cc1`, the AC50 was 53.2 µM (active).
With `CCOc1cc(C=O)ccc1O` the outcome was “inactive”.
In the case of `CC(C)CP(=S)(S)CC(C)C`, the outcome is reported as “inactive”.
In the case of `C=CCc1ccccc1O`, the outcome is reported as “inactive”.
In the case of `Cc1cc(Cl)ccc1OCCCC(=O)O`, the outcome is reported as “inactive”.
With `O=C1C[C@@H]2OCC=C3CN4CC[C@]56c7ccccc7N1[C@H]5[C@H]2[C@H]3C[C@H]46` the outcome was “inactive”.
For `O=c1[nH]c2ccccc2n1C1CCN(CCCC(c2ccc(F)cc2)c2ccc(F)cc2)CC1`, the outcome was “inactive”.
For `CC(c1ccccc1)(c1ccc(O)cc1)c1ccc(O)cc1`, the AC50 was 12.3 µM (active).
In the case of `CCOP(=S)(OCC)SCS(=O)(=O)C(C)(C)C`, the outcome is reported as “inactive”.
With `O=C1C=CC(=O)c2ccccc21` the outcome was “inactive”.
In the case of `O=C1c2ccccc2C(=O)C1C(=O)C(c1ccccc1)c1ccc(Cl)cc1` (stereo not given), the AC50 is reported as 13.1 µM (active).
For `C=CCN=C=S`, the outcome was “inactive”.
For `CCC[CH2][Sn]([Cl])([Cl])[CH2]CCC`, the AC50 was 1.24 µM (active).

From PubChem BioAssay (EPA / NIEHS)
